Test [1] in a line: NCI Yeast Anticancer Drug Screen. Data for the rad50 strain (AID 155).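 Further: 0% = growth of vehicle-only cultures of the same strain.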 The following applies: S. cerevisiae rad50 strain growth inhibition; at 50.0 µM; hits give high values. In a few lines: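 Growth of the mutant yeast was measured after compound exposure and referenced to vehicle-treated cultures.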
The nature of test [2]: NCI Yeast Anticancer Drug Screen. Data for the mec2-1 strain (AID 157). The settings on record: S. cerevisiae mec2-1 strain, at 50.0 µM, hits give high values. Put shortly:
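Strain: mec2-1 (DNA repair/cell cycle alteration). Compound exposure, then growth measured; inhibition expressed relative to vehicle.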

The nature of test [3]: NCI Yeast Anticancer Drug Screen. Data for the sgs1 mgt1 strain (AID 161).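 Further: 0% = growth of cultures given vehicle only.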 The following applies: S. cerevisiae sgs1 mgt1 strain, at 50.0 µM, hits give high values. In a few lines:
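Mutant yeast exposed to compound; growth scored against vehicle-only wells.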

Test [4] in a line: NCI Yeast Anticancer Drug Screen. Data for the cln2 rad14 strain (AID 165).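 Further: 0% = growth equal to vehicle treated cultures.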 The settings on record: S. cerevisiae cln2 rad14 strain, at 50.0 µM, hits give high values. Put shortly: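 Compounds are applied to the cln2 rad14 yeast strain, and growth is then compared with that of vehicle-treated cultures to give inhibition.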
Test [5] in a line: NCI Yeast Anticancer Drug Screen. Data for the bub3 strain (AID 167). The settings on record: S. cerevisiae bub3 mutant strain, at 50.0 µM, hits give high values. In a few lines:
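Whole-cell yeast assay. The mutant strain was incubated with compounds, and growth inhibition was determined by comparison with vehicle-treated cells.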

Test [6] is described as follows: NCI Yeast Anticancer Drug Screen. Data for the mlh1 rad18 strain (AID 175). The following applies: S. cerevisiae mlh1 rad18 strain growth inhibition; at 50.0 µM; hits give high values. In a few lines: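 Read-out is yeast growth inhibition, calculated against vehicle-only controls. The compound was applied to a strain engineered with DNA damage repair alterations.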

The structures appear in SMILES notation. The panel holds about 79,000 compounds, 15% with a hit somewhere; the sample as a whole holds those more often. Values without a mark were called inactive. Calls of active or inactive are those of the source. No stated cut-off is given here; in the data, active means growth inhibition above about 70%; inactive means the rest.

In the case of `CN(C)CC(N)C(=O)O` (stereo unspecified), the growth inhibition in test [1] was -4.35%; in test [2], -13.1%; in test [3] it was -12.2%; in test [4] it was -13.6%; in test [5], -21.3%; in test [6] it was -18.6%.
Turning to `Cc1cc(C)c(NS(=O)c2cccc(Cl)c2)c(C)c1` (stereo unspecified), the growth inhibition is -29.1% in test [1]; -26.3% in test [2]; -59.2% in test [3]; 1.35% in test [4]; -35.2% in test [5]; -50.2% in test [6].
In the case of `COc1ccc2[nH]cc(CN3CCC(CO)(c4ccccc4)CC3)c2c1`, the growth inhibition is 13.4% in test [1]; 1.2% in test [2]; -16.4% in test [3]; 6.9% in test [4]; 5.95% in test [5]; 3.55% in test [6].
Consider `CCCCCCCc1cc(=O)[nH]c(=S)[nH]1`, for which the growth inhibition in test [1] is 4.05%; in test [2] it was -4.9%; in test [3], 0.5%; in test [4] it was -10.8%; in test [5], 11.3%; in test [6] it was -5.4%.
With `ClC(Cl)=C(c1ccccc1)c1ccccc1`, the growth inhibition was 30.2% in test [1]; 22.4% in test [2]; 36.5% in test [3]; 7.15% in test [4]; -4.45% in test [5]; 16.9% in test [6].
For the compound `CS/C(=C\c1ccc2ccccc2[n+]1C)N1CCN(CCCO)CC1`, the growth inhibition in test [1] is 23.4%; in test [2] it was 10%; in test [3] it was 9.95%; in test [4], -20.6%; in test [5], -7.4%; in test [6], 38.1%.
Turning to `COc1ccc2[nH]c3c4c(ccc3c2c1)C(=O)C=CC4=O`, the growth inhibition was 19.8% in test [1]; 18.3% in test [2]; 12% in test [3]; -1.05% in test [4]; 9.45% in test [5]; 17.6% in test [6].
With `Nc1c2ccccc2nc2ccc3c(=O)cc(-c4ccccc4)oc3c12`, the growth inhibition in test [1] is 20.6%; in test [2] it was 18.9%; in test [3], -12.1%; in test [4] it was 22.1%; in test [5], 11.1%; in test [6], -73%.
Consider `CCC(c1ccc(OC)cc1)c1cc2c(cc1OCCO)OCO2` (stereo unspecified), for which the growth inhibition in test [1] is 70.9% (active); in test [2] it was 66.3%; in test [3], 81.7% (active); in test [4], 67.7%; in test [5], 58.1%; in test [6], 96.3% (active).
For `C=CCNC(=O)CCCCCCCC1C(CCCCCCCC)C2(Cl)C(Cl)=C(Cl)C1(Cl)C2(Cl)Cl` (stereo unspecified), the growth inhibition in test [1] was 23.6%; in test [2] it was -4.6%; in test [3], 18.2%; in test [4], -12.2%; in test [5] it was 1.75%; in test [6], 17.8%.
Regarding `CCCC[N+](C)(CCCC)CCCC`, the growth inhibition in test [1] is 9.15%; in test [2], 9.65%; in test [3], 7.8%; in test [4], -1.15%; in test [5], 14.2%; in test [6], 3.3%.
As to `COc1cc(C2c3cc4c(cc3C(OC(=O)C[n+]3ccccc3)C3COC(=O)C23)OCO4)cc(OC)c1OC` (stereo unspecified), the growth inhibition was 28.7% in test [1]; -9.15% in test [2]; 1.7% in test [3]; -4.75% in test [4]; 18.8% in test [5]; 16.5% in test [6].
Take `NNS(=O)(=O)c1ccc(N)cc1`: the growth inhibition in test [1] was 5.6%; in test [2], 1.3%; in test [3], -5.4%; in test [4], -35%; in test [5] it was 18.8%; in test [6] it was 5.15%.
On to `CC(=O)C1=C(c2ccccc2)N(C2OC(CO)C(O)C(O)C2O)C(S)=C(C#N)C1c1ccc(Cl)cc1` (stereo unspecified), for which the growth inhibition in test [1] was 42.9%; in test [2] it was 23.9%; in test [3], 10.1%; in test [4], 29.2%; in test [5], 25.1%; in test [6], 49%.
As for `C=C1CCC/C(=N\Nc2ccc([N+](=O)[O-])cc2[N+](=O)[O-])C12CCCC2`, the growth inhibition in test [1] is -2.45%; in test [2], 3.45%; in test [3], -4.65%; in test [4], -11.6%; in test [5] it was 1.15%; in test [6] it was -1.35%.
In the case of `N=C1N=Nc2nc(C(C(=O)c3cccc([N+](=O)[O-])c3Cl)c3nc4n(c3O)C(=N)N=N4)c(O)n21` (stereo unspecified), the growth inhibition in test [1] is -2.65%; in test [2], 0.7%; in test [3], 13.8%; in test [4], -23.5%; in test [5] it was -0.15%; in test [6], 2.8%.
For the compound `ClC1CCC(c2ccccc2)CC1` (stereo unspecified), the growth inhibition was 9.2% in test [1]; -3.45% in test [2]; 1.5% in test [3]; 3.75% in test [4]; -11.2% in test [5]; -2.6% in test [6].
`C=CCN(C)C(=O)CCCCCCCC1C(CCCCCCCC)C2(Cl)C(Cl)=C(Cl)C1(Cl)C2(Cl)Cl` (stereo unspecified): the growth inhibition in test [1] was 30.7%; in test [2], 4.35%; in test [3], 8.6%; in test [4], -20.5%; in test [5], -1.5%; in test [6] it was -8.35%.
For the compound `BrC1(Br)C2CC/C=C/CCCCC21` (stereo unspecified), the growth inhibition in test [1] is -10.1%; in test [2], 13.9%; in test [3] it was 20.9%; in test [4], -1.85%; in test [5] it was -3.05%; in test [6], -27.1%.
`O=C(NCc1ccccc1)C1CCN(Cc2c[nH]c3ccccc23)CC1`: the growth inhibition in test [1] is -0.3%; in test [2], -4.4%; in test [3], 3.15%; in test [4], 16.5%; in test [5] it was 1.7%; in test [6], 28.7%.
As to `COc1nc(C(O)C2OC(C)(C)OCC2O)[nH]c1C#N` (stereo unspecified), the growth inhibition in test [1] was 6.05%; in test [2], 7%; in test [3], 7.75%; in test [4], 10.7%; in test [5] it was 2.35%; in test [6], 7.35%.
